Assay results reported in PubChem BioAssay (NCATS).
Results filed as inconclusive are left out. A call without a number means that no potency is given here. Calls of active or inactive are those of the source. The call rests on the fitted dose curve; in most records, active means well fitted curve in the direction sought with a large enough effect; inconclusive means small, poorly fitted or top-dose-only effect, or another doubt; inactive means no such curve, though single readings can be large; an effect the other way counts as inactive or inconclusive.

Tests used:
[1] = qHTS for Inhibitors of Plasmodium falciparum (DD2) proliferation (AID 504314);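 further: parasite DNA measured by SYBR Green fluorescence after red cell lysis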
Summary of the method: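 Quantitative HTS growth inhibition: SYBR Green I binding to parasite DNA after 72 h drug exposure of infected erythrocytes (0.3% parasitemia, 2.5% hematocrit). Signals normalized per plate to inhibitor and vehicle wells.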

[2] = qHTS for Inhibitors of Plasmodium falciparum (HB3) proliferation (AID 504318); further: nearly all actives have a fitted effect of over 60% in size; further: potency means the concentration at half of the fitted maximal effect
Summary of the method: (§1)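 Erythrocytes infected with P. falciparum line (0.3% parasitemia, 2.5% hematocrit final) incubated with compounds 72 h at 37 °C, 5% CO2; SYBR Green lysis buffer added, fluorescence read next day. Normalized to 0.29 uM artemisinin and DMSO.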

[3] = qHTS for Inhibitors of Plasmodium falciparum (CP250) proliferation (AID 504320); further: potency means the concentration at half of the fitted maximal effect
Summary of the method: as §1

[4] = qHTS for Inhibitors of Plasmodium falciparum (GB4) proliferation (AID 504315); further: nearly all actives have a fitted effect of over 50% in size; further: potency means the concentration at half of the fitted maximal effect
Summary of the method: as §1

[5] = qHTS for Inhibitors of Plasmodium falciparum (7G8) proliferation (AID 504316); further: nearly all actives have a fitted effect of over 65% in size; further: potency means the concentration at half of the fitted maximal effect
Summary of the method: as §1

Compound: COc1cccc([C@H]2Oc3ccc(OC)cc3C(=NOC[C@@H](O)COCc3ccco3)[C@H]2O)c1
- Potency [1]: inactive
- Potency [2]: inactive
- Potency [3]: inactive

Compound: COc1ccc([C@]23Cc4cc(OC)c(OC)cc4[C@H](O2)C2=C(CC(C)(C)CC2=O)O3)cc1
- Potency [4]: inactive
- Potency [3]: inactive

Compound: O=C1OC2(CCCCC2)CC2=C1[C@H]1O[C@](c3ccsc3)(Cc3ccccc31)O2
- Potency [1]: inactive
- Potency [5]: inactive
- Potency [2]: inactive
- Potency [3]: inactive

Compound: CCCNC(=O)OC[C@H]1O[C@H](CCON=C(C)CCN2CCCc3nc(C)c(C)cc32)C=C[C@H]1Oc1ccc(OC)cc1
- Potency [4]: 1900 nM (active)
- Potency [5]: 1350 nM (active)
- Potency [2]: 1690 nM (active)

Compound: N#Cc1ccc2c(c1)C[C@]1(c3ccsc3)Oc3c(c(=O)oc4ccc(F)cc34)[C@@H]2O1
- Potency [3]: inactive

Compound: CCN1C(=NCC(C)C)NC(c2cccc(F)c2)C(C(=O)OC)=C1C (centres undefined)
- Potency [3]: inactive

Compound: CCC(=O)C[C@@H](NC(=O)OC)c1ccccc1
- Potency [5]: inactive
- Potency [3]: inactive

Compound: COc1cccc2c1[C@H](C=Cc1ccccc1)[C@@H]([C@H](O)CN=[N+]=[N-])OC2
- Potency [4]: inactive
- Potency [3]: inactive

Compound: COC1=C[C@H](C(=O)NC2CCN(Cc3ccccc3)CC2)C(C)C(c2ccccc2)CC1=O (some centres undefined)
- Potency [3]: inactive

Compound: CCC(=O)OC1(C)C(=O)C=C2C=C(c3ccsc3)OC=C2C1=O (centres undefined)
- Potency [4]: inactive
- Potency [5]: inactive
- Potency [2]: inactive
- Potency [3]: inactive

Compound: COc1ccc(-c2nc3c(c4c2C[C@H](c2ccccc2)OC4)CN(C(=O)N[C@@H](C)C(=O)OC(C)C)CC3)c(C)c1
- Potency [5]: 1510 nM (active)
- Potency [2]: 1650 nM (active)

Compound: O=C1CCCC2=C1[C@H]1O[C@](CCCCN3C(=O)c4ccccc4C3=O)(Cc3ccccc31)O2
- Potency [5]: 1900 nM (active)
- Potency [3]: inactive

Compound: C#CCN1C(=O)[C@]2(O[C@H](C)CC3=CCCC32)c2c(Br)cccc21 (some centres undefined)
- Potency [4]: inactive
- Potency [5]: inactive
- Potency [2]: inactive
- Potency [3]: inactive

Compound: C=CCC12C=C(OC)C(=O)C(C1=O)C1c3ccccc3CC12 (centres undefined)
- Potency [1]: inactive
- Potency [2]: inactive
- Potency [3]: inactive

Compound: COC(=O)CC=C[C@@H](C)[C@@H](C=NOC[C@H]1O[C@H](c2ccccc2)C=C[C@H]1Oc1ccc(OC)cc1)N[S+](=O)([O-])c1ccc(C)cc1
- Potency [4]: inactive
- Potency [3]: inactive

Compound: CC1(C)CC(=O)C2=C(C1)O[C@@]1(CCCCN3C(=O)c4ccccc4C3=O)Cc3c(ccc4ccccc34)[C@H]2O1
- Potency [5]: 1510 nM (active)
- Potency [3]: inactive

Compound: C[C@@H]1CC[C@H]2C(=O)O[C@@H](COc3ccc(C(C)(C)C)cc3)CN2[C@@H]1c1ccc(Br)cc1
- Potency [2]: 1690 nM (active)
- Potency [3]: 1510 nM (active)

Compound: C[C@@H]1CC[C@H]2C(=O)N(Cc3ccc(Cl)cc3)C[C@@H](O)CN2[C@@H]1c1ccc(Br)cc1
- Potency [2]: inactive
- Potency [3]: inactive

Compound: COC(=O)C1=C(C)N(CC2CC2)C(N(C)Cc2ccc(OC)cc2)=NC1c1ccccc1 (centres undefined)
- Potency [2]: inactive

Compound: COC1=CC2C(=O)C(C1=O)C1c3ccccc3CC21 (centres undefined)
- Potency [4]: inactive
- Potency [5]: inactive
- Potency [2]: inactive
- Potency [3]: inactive

Compound: COC(=O)C1=C(C)N(Cc2ccccc2)C(=NCC2CC2)NC1c1ccc(Br)cc1 (centres undefined)
- Potency [5]: inactive
- Potency [2]: inactive

Compound: C[C@]12C[C@@](C)(C=C1C=Cc1ccc(C(F)(F)F)cc1)C(=O)C[C@H]2c1ccc(C(F)(F)F)cc1
- Potency [4]: 1510 nM (active)
- Potency [3]: inactive

Compound: CCN1C(=NCc2ccc(OC)cc2)NC(c2ccccc2)C(C(=O)OC)=C1C (centres undefined)
- Potency [5]: inactive
- Potency [2]: inactive
- Potency [3]: inactive

Compound: O=C1Nc2ccccc2[C@@]12O[C@H](COc1ccccc1)CC1=C2CCC1
- Potency [3]: inactive

Compound: COC(=O)N[C@H](c1ccccc1)C(C(=O)OC)C(=O)OC
- Potency [4]: 1510 nM (active)
- Potency [5]: 1900 nM (active)
- Potency [2]: 1900 nM (active)
- Potency [3]: inactive
